# According to the supplement of paper PMC3334620:
# The full ranking holds about 33,000 sequences; the median of “E-score (-0.5 to 0.5)” is about -0.032, and the highest 2% start at about 0.36. This is one part of a sample in which the highest values are shown more often than they occur.
# Target: T1, Sko1 (UniProt Q02100)
# T1 sequence: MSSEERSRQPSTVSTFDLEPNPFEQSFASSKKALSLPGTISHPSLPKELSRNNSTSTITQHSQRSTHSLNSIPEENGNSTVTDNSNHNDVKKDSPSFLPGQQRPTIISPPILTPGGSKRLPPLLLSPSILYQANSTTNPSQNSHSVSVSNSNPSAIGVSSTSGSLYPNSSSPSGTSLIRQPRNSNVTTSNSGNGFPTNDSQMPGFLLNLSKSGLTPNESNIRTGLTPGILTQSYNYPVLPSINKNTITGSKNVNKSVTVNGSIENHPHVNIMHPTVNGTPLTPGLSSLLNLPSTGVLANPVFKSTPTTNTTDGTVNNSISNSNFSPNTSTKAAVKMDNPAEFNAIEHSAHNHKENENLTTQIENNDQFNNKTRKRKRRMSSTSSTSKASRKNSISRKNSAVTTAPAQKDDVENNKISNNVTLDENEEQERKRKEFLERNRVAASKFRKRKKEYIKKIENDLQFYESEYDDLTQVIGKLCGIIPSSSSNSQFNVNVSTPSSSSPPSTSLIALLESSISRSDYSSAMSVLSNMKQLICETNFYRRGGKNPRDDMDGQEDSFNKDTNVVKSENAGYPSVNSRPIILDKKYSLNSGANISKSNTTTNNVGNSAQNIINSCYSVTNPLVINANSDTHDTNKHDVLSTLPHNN
# Assay: PBM E-score (8-mer binding enrichment) (E-score (-0.5 to 0.5)); higher = stronger / more preferred TF binding
# Conditions: protein concentration: 200 nM; construct: GST-full length
# Description: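 Universal 'all 10-mer' protein binding microarrays (Agilent AMADID 015681) probed with GST-tagged S. cerevisiae TFs (full-length or DBD) made by in vitro transcription/translation (PURExpress), about 100-200 nM. Bound TF was detected with fluorescent anti-GST. Each ungapped 8-mer (which stands for itself and its reverse complement) is scored by the PBM enrichment score (E-score), a modified Wilcoxon-Mann-Whitney statistic from -0.5 to +0.5, computed with the Universal PBM Analysis Suite. Scale: above 0.35 generally sequence-specific binding.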
row,Sequence,PBM E-score
1,CTCAGGAG,-0.159
2,AGGTACCT,-0.19
3,ACTGACGC,0.334
4,CTACATCA,0.375
5,CATTGACC,0.114
6,CACCTGTC,-0.232
7,GAGATCCC,-0.171
8,ATGACGAA,0.488
9,CACGTTAC,0.305
10,CTACGTAA,0.489
11,CATAATTC,0.238
12,CCGTCAGC,-0.127
13,ATGGGGCA,-0.185
14,ATTCGTCG,0.22
15,AAAACGTT,0.207
16,ACCTGCGC,-0.192
17,ACAGCTGT,-0.245
18,CAGGCAGC,-0.349
19,AGTCGTCA,0.37
20,AGGTATAT,0.184
21,GCAACGTA,0.399
22,ATGTGACG,0.44
23,ATTTCGTA,0.372
24,CACGCAAC,0.379
25,AAGTCACT,0.144

row,Sequence,PBM E-score
1,CTCATTAA,0.0254
2,GGTCATCA,0.207
3,AGTCGTAA,0.231
4,CCTGACGC,0.0655
5,GTTACGAA,0.378
6,AAGCGGGT,-0.268
7,TGCTTCCA,-0.067
8,AACTTTAC,0.171
9,ACGTAATC,0.492
10,AAGATGCT,-0.0361
11,ACTTAGTC,-0.15
12,CGATTGGA,-0.0798
13,AACTCACA,0.0634
14,GTAATGAC,0.399
15,CCGTGACC,-0.28
16,CGTAATAA,0.434
17,CCAAACCG,-0.149
18,ACCGCTTA,-0.00218
19,AGACGCAA,0.258
20,ACATGACT,-0.0468
21,TCGTGTAA,0.116
22,ACGCCCTC,-0.134
23,CCTATGTA,-0.0157
24,CCGTCACG,0.152
25,ACGTCGCC,0.327

row,Sequence,PBM E-score
1,ATTCATCG,-0.0686
2,ATACGTTC,0.374
3,ACGTCTTA,0.408
4,AAACTGAG,-0.159
5,TAGAGCGA,-0.114
6,CCGTAGGA,-0.29
7,GAACACAC,-0.0651
8,ACCGTACA,0.0593
9,GGCGCCAA,-0.179
10,ACGTACGC,0.453
11,AGTGTGGG,-0.197
12,AGAGTCAT,-0.0362
13,CGGTCATC,-0.0713
14,ATGCAAAC,0.108
15,GTATGCAA,0.177
16,CTGCTGAC,0.0145
17,GACGTTAA,0.368
18,ACGCAACC,0.379
19,GGACATAA,0.0688
20,AAGAGAAC,0.0447
21,CATGACGA,0.463
22,AACTTAGC,0.0908
23,CCCGTACG,0.0984
24,CGTCGTCA,0.362
25,CATCATCG,0.347

row,Sequence,PBM E-score
1,CTACGTAC,0.449
2,GGAGGCCC,-0.241
3,AATTACAC,0.0946
4,GTGCGTGA,0.274
5,GAATCATC,0.0732
6,CGCCCCAC,-0.0143
7,ACGTAATG,0.492
8,GGGCTAAA,-0.182
9,CCGATGAA,-0.198
10,GCAGTAGA,-0.0999
11,CATTACAC,0.198
12,GCGTCAAC,0.302
13,GAGATCAC,0.00833
14,AACGTCCT,0.0619
15,CTCGTAAC,0.253
16,TATGACGA,0.475
17,AAATTGGA,0.0977
18,CCGTAGTA,-0.0427
19,CATTACGG,0.292
20,CCTCACTC,-0.0833
21,GACACGCA,0.284
22,CACTATCC,-0.124
23,TACGTGGA,0.424
24,GTCATGAA,0.221
25,CGGCGTCA,0.241

row,Sequence,PBM E-score
1,GCGGTCCA,-0.323
2,GGGTTGCA,-0.00077
3,CGACGTGA,0.344
4,CGTAAGAC,0.4
5,ATTACATA,0.386
6,ATGAGCGA,0.102
7,AATTACGT,0.492
8,ACTCTTGG,-0.179
9,AAGTACAT,0.237
10,ATGTCCAC,0.116
11,GGGCAGAC,-0.242
12,CACGTTGA,0.25
13,GTACGAAC,0.284
14,ATCCACCG,-0.0573
15,CAGTAAGA,0.0474
16,GCCGTCAA,-0.081
17,AAACCGAG,-0.175
18,AAGTAACT,0.153
19,AATCACGA,0.0581
20,ATTGACGG,0.0348
21,ATCTAGAG,-0.0987
22,ACGTCTTG,0.39
23,CGTGTGGC,0.152
24,GTGCGTTA,0.259
25,CTTGGGTC,-0.348

row,Sequence,PBM E-score
1,ATTCACGG,0.095
2,ACGTTACA,0.359
3,CCGTCAGA,-0.0558
4,ATTGTGCA,0.076
5,ATGACGGC,0.285
6,ACCGGCCT,-0.0244
7,GCGTCCAC,-0.0966
8,AAGTGTCG,0.00605
9,ACTAAGTA,0.0919
10,CCGTAAGG,-0.15
11,TATGACCA,0.178
12,AGACGTAT,0.441
13,AGGGCCAG,-0.407
14,CGTCAGTC,0.375
15,AACTGACT,-0.0679
16,CTCGTACC,0.123
17,CTCAGCCC,-0.249
18,AAGGTCGA,-0.0566
19,AGGGCAAT,-0.231
20,TCCGTAAA,-0.0256
21,CTGGGTTC,-0.145
22,AACGTGCA,0.191
23,CTTGCGTC,0.27
24,ACCGTCCG,-0.304
25,AAGGGAGG,-0.244

row,Sequence,PBM E-score
1,GGACCCTA,-0.273
2,AGAGTTCC,-0.269
3,GAGCAGAC,-0.0861
4,AGATTGAT,-0.0863
5,ACGCAGAC,0.0967
6,ATGCGTAG,0.3
7,ACGTCTAT,0.338
8,AATGCGTA,0.39
9,ATAATGAC,0.378
10,GCTGGAAC,-0.188
11,AGTCAGAG,-0.142
12,AATACGGC,0.0384
13,CCGTCATC,0.36
14,AAGTATCG,-0.0131
15,TCTCGCAA,-0.114
16,CCTGGTAA,-0.124
17,AGGACGTC,0.363
18,GCACGCAA,0.252
19,GACGTGTA,0.374
20,AGAAACAT,0.152
21,CAATGCCG,-0.128
22,CACGTTAG,0.2
